Reference: PubChem BioAssay (NCATS)
Results filed as inconclusive are left out. Values without a mark were called inactive. Activity calls are given as the source filed them. Calls come from the whole dose curve; as a rule, active = well fitted cell-killing curve with a large enough effect; inconclusive = small, poorly fitted or top-dose-only effect; inactive = flat fitted curve, though single readings scatter.

Experiment: Cell Viability - LYMP2-019 (AID 973); note: nearly all actives have a fitted effect of over 55% in size;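 for activity change, negative = cytotoxicity: 0% = DMSO alone and full effect = 92 µM tetraoctylammonium bromide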
Conditions: LYMP2-019 lymphoblastoid cell line viability; series mostly up to 92.2 µM; activity change, negative = cytotoxicity: at the top concentration
From the text: NIH Chemical Genomics Center [NCGC]
NIH Molecular Libraries Screening Centers Network [MLSCN]
National Institutes of Environmental Health Sciences [NIEHS]
National Toxicology Program [NTP]
We have developed a 1536-well cell-based assay for quantitative high throughput screening (qHTS) against a number of cell lines to determine in vitro cytotoxicity of small molecules. This particular assay uses a human lymphoblastoid cell line (LYMP2-019) purchased from Coriell Institute for Medical Research.
NCGC Assay Protocol Summary:
The CellTiter-Glo luminescent cell viability assay (Promega) is a homogeneous method to measure the number of viable cells in culture. The end point readout of this assay is based on quantitation of intracellular ATP, an indicator of metabolic activity, using the luciferase reaction. Luciferase catalyzes the oxidation of beetle Luciferin to oxyluciferin and light in the presence of ATP. The luminescent signal is proportional to amount of ATP present.
Using the CellTiter-Glo luminescent cell viability assay, the amount of cellular ATP was measured in the lymphoblastoid cell line with complete culture medium following compound treatment for 24 hours. The assay was performed in opaque white Kalypsys 1536-well plates. In the screen, tetraoctylammonium bromide was used as positive control. Library compounds were measured for their ability to cause acute toxicity in the cell line, as reflected by a decrease in intracellular ATP levels, in a concentration-dependent manner. […] AC50 values were determined from concentration-response data modeled with the standard Hill equation.
qHTS protocol for CellTiter Glo lymphoblastoid cellular assay
[Step] [Parameter] [Value] [Description]
1. Reagent; 5 uL; 2500 lymphoblastoid cells/well
2. Time; 5 hr; 37 C incubation
4. Controls; 23 nL; Tetraoctylammonium bromide 6.4pM to 92 uM
5. Time; 24 hr; 37 C incubation
6. Reagent; 5 uL; CellTiter Glo reagent
7. Time; 30 min; Room Temperature
8. Detection; Luminescence; Viewlux plate reader
Keywords: cell viability, cytotoxicity, lymphoblastoid cell line, luminescence, NTPHTS, NTPHTS_NCGC, NIEHS, DSSTox, MLSMR, MLSCN, NIH Roadmap, qHTS, NCGC
Potency is the fitted concentration of half-maximal effect.

| Structure (SMILES) | Potency | activity change, negative = cytotoxicity |
| --- | --- | --- |
| N[C@@H](Cc1ccc(N(CCCl)CCCl)cc1)C(=O)O | 39.8 µM (active) |  |
| CCCC(C)(COC(N)=O)COC(=O)NC(C)C (stereo unspecified) |  | -8.26% |
| Oc1cccc2cccnc12 | 10 µM (active) |  |
| c1ccc2c(c1)Nc1ccccc1S2 |  | -4.72% |
| Oc1ccc(Cl)cc1Cc1ccccc1 |  | -7.54% |
| Oc1ccccc1-c1ccccc1 |  | -8.03% |
| CCOP(=S)(OCC)Oc1cc(C)nc(C(C)C)n1 |  | -1.59% |
| CC(=O)Oc1ccccc1C(=O)Nc1ncc([N+](=O)[O-])s1 | 31.6 µM (active) |  |
| CNCC(O)c1ccc(O)cc1 (stereo unspecified) |  | 3.62% |
| OCCOc1ccccc1 |  | 0.639% |
| NCC(O)c1ccc(O)cc1 (stereo unspecified) |  | -6.11% |
